We go through six molecules from ChEMBL document CHEMBL1961873, “Compounds: GSK PKIS; Assays: Nanosyn kinase panel” (2012).

For orientation: inhibition means the drop in the measured response relative to a control, in per cent.

Test [1] deals with Glycogen synthase kinase-3 beta (Homo sapiens) (UniProt P49841). Conditions: at 1 µM.
The target of test [2] is Homeodomain-interacting protein kinase 1 (Homo sapiens) (UniProt Q86Z02). Conditions: at 0.1 µM.
Test [3] has the same target. Conditions: at 1 µM.
In test [4] the target is T1, Homeodomain-interacting protein kinase 4 (Homo sapiens) (UniProt Q8NE63).
T1 sequence (whole entry): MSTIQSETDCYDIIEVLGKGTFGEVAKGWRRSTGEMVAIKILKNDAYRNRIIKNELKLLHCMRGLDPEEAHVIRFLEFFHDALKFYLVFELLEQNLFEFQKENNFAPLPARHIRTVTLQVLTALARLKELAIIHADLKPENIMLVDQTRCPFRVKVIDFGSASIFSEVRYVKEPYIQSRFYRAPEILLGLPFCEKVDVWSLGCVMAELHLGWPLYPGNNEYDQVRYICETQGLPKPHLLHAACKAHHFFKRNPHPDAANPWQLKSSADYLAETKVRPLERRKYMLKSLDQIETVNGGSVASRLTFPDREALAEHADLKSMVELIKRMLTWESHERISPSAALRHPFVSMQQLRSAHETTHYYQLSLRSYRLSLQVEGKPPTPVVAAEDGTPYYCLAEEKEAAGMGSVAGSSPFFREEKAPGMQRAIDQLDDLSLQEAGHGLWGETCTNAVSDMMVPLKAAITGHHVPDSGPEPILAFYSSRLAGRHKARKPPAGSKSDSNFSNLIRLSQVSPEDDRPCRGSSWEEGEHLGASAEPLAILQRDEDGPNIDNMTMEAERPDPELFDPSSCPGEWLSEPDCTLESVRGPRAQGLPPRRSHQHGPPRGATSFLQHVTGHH
As to conditions: at 0.1 µM.

In test [5] the target is T1, Homeodomain-interacting protein kinase 4 (Homo sapiens). Conditions: at 1 µM.
The target of test [6] is Mitogen-activated protein kinase 9 (Homo sapiens) (UniProt P45984). Conditions: at 0.1 µM.
Sequence of Mitogen-activated protein kinase 9 (Homo sapiens) (P45984 whole entry, looked up): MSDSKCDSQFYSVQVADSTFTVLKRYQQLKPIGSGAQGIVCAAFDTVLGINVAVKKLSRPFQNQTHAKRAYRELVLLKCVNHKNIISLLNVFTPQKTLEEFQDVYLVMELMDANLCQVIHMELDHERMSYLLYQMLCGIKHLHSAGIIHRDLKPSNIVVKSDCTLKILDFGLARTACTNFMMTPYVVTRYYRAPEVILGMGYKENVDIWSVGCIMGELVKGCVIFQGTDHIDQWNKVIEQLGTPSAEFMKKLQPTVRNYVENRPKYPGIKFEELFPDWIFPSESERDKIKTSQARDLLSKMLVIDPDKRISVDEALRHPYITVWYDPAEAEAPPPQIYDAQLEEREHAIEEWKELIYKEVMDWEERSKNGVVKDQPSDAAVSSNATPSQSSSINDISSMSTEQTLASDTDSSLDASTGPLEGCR
Test [7] shares this target. Conditions: at 1 µM.
The target of test [8] is Mitogen-activated protein kinase 1 (Homo sapiens) (UniProt P28482). Conditions: at 0.1 µM.
Sequence of Mitogen-activated protein kinase 1 (Homo sapiens) (P28482 whole entry): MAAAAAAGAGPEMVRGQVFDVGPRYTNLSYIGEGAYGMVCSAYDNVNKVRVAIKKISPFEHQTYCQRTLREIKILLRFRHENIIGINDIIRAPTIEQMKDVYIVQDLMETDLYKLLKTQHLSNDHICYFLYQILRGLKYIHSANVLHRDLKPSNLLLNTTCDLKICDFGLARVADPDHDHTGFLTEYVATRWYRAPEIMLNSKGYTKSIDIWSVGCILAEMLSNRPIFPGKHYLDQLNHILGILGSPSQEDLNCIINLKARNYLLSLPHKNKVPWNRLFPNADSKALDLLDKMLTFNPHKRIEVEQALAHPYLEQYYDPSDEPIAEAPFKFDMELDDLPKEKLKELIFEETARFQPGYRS
Test [9] has the same target. As to conditions: at 1 µM.
Test [10] has as its target Mitogen-activated protein kinase 3 (Homo sapiens) (UniProt P27361). As to conditions: at 0.1 µM.
Test [11] has the same target. Conditions: at 1 µM.
Test [12] deals with SRSF protein kinase 3 (Homo sapiens) (UniProt Q9UPE1). As to conditions: at 0.1 µM.
Sequence of SRSF protein kinase 3 (Homo sapiens) (Q9UPE1 whole entry): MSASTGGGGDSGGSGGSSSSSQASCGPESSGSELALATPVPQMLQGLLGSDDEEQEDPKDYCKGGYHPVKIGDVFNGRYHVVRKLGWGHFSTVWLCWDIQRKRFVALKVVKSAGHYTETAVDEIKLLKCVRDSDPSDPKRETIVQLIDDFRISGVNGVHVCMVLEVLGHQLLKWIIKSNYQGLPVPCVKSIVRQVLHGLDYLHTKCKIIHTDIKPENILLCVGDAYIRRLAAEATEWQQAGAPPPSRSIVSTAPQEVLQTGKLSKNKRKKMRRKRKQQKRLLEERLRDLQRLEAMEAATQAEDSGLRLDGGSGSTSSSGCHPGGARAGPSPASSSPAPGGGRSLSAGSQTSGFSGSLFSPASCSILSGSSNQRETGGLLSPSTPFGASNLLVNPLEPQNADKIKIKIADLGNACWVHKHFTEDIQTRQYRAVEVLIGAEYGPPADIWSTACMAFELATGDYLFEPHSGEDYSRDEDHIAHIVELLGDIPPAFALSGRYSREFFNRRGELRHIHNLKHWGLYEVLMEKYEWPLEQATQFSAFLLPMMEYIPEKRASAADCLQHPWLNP
Test [13] shares this target. Conditions: at 1 µM.
Test [14] concerns the target Mitogen-activated protein kinase 14 (Homo sapiens) (UniProt Q16539). Conditions: at 0.1 µM.
For test [15] the target is unchanged. Conditions: at 1 µM.
The target of test [16] is Mitogen-activated protein kinase 11 (Homo sapiens) (UniProt Q15759). Conditions: at 0.1 µM.
Sequence of Mitogen-activated protein kinase 11 (Homo sapiens) (Q15759 whole entry): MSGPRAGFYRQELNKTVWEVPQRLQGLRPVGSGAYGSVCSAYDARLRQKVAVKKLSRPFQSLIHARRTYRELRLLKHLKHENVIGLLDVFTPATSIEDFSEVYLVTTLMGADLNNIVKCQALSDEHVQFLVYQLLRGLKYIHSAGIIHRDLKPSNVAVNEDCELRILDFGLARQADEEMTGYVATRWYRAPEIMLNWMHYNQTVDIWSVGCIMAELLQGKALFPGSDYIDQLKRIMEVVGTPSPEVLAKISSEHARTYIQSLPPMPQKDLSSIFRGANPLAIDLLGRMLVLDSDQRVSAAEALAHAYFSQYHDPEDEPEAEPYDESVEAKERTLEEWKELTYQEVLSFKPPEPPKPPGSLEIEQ
Test [17] shares this target. As to conditions: at 1 µM.
For test [18], the target named is T2, Mitogen-activated protein kinase 13 (Homo sapiens) (UniProt O15264).
T2 sequence (whole entry): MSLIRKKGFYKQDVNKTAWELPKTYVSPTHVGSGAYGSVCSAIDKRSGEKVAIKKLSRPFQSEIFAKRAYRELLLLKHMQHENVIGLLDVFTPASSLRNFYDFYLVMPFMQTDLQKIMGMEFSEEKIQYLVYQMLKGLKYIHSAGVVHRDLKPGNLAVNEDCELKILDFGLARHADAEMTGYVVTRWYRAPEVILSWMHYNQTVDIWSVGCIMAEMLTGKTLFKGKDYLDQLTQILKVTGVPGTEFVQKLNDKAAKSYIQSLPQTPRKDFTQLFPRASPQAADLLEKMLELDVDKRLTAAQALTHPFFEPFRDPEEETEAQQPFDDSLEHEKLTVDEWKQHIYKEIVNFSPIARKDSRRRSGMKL
Conditions: at 0.1 µM.

Test [19] deals with T2, Mitogen-activated protein kinase 13 (Homo sapiens). As to conditions: at 1 µM.
The target of test [20] is T3, Mitogen-activated protein kinase 12 (Homo sapiens) (UniProt P53778).
T3 sequence (whole entry): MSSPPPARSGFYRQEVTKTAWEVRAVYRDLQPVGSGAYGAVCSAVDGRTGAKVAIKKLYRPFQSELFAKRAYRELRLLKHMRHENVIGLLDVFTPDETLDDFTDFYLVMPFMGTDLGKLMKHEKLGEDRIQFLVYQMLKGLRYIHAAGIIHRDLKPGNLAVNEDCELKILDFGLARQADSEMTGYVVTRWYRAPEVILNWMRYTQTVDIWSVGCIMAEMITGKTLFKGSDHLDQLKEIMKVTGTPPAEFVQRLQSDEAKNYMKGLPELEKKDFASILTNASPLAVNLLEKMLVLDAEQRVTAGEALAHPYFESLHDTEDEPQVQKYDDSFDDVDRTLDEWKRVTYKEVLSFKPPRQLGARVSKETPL
Conditions: at 0.1 µM.

Sequence of Mitogen-activated protein kinase 3 (Homo sapiens) (P27361 whole entry): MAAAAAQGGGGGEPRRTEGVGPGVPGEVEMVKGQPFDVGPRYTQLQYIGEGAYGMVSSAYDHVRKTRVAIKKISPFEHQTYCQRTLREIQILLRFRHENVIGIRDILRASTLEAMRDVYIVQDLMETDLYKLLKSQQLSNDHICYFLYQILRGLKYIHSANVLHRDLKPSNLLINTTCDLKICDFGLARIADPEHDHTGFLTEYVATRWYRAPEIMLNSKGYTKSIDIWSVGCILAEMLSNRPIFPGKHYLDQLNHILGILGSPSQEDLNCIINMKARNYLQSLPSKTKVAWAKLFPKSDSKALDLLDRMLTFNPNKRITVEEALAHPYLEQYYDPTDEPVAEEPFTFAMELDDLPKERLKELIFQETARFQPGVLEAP
Sequence of Glycogen synthase kinase-3 beta (Homo sapiens) (P49841 whole entry, looked up): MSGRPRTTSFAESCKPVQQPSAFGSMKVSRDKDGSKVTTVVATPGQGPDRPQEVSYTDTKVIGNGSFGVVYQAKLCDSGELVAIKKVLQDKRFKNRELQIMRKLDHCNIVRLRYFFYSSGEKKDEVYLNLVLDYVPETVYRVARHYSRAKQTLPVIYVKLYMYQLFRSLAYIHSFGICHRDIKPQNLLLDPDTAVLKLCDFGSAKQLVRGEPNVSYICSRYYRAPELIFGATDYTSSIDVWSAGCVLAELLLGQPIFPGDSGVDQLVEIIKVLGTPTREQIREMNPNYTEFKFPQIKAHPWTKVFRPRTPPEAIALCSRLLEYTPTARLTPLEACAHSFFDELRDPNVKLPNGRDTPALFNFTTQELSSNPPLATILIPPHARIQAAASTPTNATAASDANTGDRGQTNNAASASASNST
Sequence of Homeodomain-interacting protein kinase 1 (Homo sapiens) (Q86Z02 whole entry, looked up): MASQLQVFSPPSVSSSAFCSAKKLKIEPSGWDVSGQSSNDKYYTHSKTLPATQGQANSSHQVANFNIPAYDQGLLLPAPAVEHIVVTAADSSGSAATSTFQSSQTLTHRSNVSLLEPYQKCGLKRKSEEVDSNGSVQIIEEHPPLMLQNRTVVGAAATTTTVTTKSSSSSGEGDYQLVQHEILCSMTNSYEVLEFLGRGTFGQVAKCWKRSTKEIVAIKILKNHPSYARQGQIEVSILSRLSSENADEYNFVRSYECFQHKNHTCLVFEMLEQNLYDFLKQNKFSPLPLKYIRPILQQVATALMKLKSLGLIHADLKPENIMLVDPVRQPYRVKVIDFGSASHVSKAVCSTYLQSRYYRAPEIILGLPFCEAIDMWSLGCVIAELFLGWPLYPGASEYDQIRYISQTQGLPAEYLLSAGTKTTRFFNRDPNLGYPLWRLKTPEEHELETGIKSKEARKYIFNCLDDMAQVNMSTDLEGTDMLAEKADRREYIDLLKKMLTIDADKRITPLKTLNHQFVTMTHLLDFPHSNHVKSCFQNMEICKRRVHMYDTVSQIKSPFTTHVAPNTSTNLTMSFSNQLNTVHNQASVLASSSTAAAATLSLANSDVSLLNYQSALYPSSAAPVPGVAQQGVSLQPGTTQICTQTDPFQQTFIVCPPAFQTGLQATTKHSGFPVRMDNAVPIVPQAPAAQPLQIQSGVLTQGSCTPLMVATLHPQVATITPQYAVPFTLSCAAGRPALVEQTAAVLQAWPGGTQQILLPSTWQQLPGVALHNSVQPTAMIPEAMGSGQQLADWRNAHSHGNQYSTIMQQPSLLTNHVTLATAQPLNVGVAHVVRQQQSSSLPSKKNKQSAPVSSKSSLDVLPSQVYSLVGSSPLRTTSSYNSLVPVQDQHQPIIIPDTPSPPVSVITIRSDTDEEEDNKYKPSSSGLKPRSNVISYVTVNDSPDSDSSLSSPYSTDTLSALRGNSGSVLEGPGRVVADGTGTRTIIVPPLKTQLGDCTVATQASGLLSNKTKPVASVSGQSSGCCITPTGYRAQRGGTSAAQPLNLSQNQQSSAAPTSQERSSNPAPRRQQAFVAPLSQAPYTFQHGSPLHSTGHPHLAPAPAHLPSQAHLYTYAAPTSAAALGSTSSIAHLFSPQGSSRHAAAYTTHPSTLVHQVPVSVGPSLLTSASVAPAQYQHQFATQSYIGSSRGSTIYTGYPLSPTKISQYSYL
Sequence of Mitogen-activated protein kinase 14 (Homo sapiens) (Q16539 whole entry): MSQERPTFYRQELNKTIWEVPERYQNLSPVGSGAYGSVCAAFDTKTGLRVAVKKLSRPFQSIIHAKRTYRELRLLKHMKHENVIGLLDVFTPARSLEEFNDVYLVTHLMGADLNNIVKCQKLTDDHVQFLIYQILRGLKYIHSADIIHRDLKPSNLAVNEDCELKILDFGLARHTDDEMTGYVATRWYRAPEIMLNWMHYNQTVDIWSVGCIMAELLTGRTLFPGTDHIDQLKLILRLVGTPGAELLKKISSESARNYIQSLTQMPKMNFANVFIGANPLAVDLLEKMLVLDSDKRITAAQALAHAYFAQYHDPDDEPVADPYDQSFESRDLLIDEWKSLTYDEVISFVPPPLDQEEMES

Turning to `Cc1cccc(-c2n[nH]cc2-c2ccc3ncccc3n2)n1`, the inhibition in test [1] was 0.05%; in [2], -0.8%; in test [3] it was 6.4%; in test [4], -0.32%; in test [5], 0.37%; in test [6] it was 1.26%. Also, the inhibition in test [7] is -0.31%; in test [8], 0.39%; in test [9] it was 1.2%; in [10] it was 3.13%; in test [11] it was 0.82%; in test [12] it was -1.48%. Further, the inhibition in test [13] is -0.43%; in test [14], 2.51%; in test [15] it was 12%; in [16], -0.93%; in [17] it was 0.8%; in test [18] it was 1.23%. Also, the values for the inhibition in test [19] and in test [20] were -0.48% and 0.84%, respectively.

As for `CCn1c(-c2nonc2N)nc2ccncc21`, the inhibition in test [1] is 5.32%; in test [2], -3.19%; in test [3] it was 0.47%; in [4], -0.89%; in test [5] it was -0.65%; in [6], 3.39%. Moreover, the inhibition in [7] was 2.53%; in [8] it was 13.4%; in test [9], 1.62%; in test [10] it was 2.94%; in test [11], 1.29%; in test [12] it was -2.05%. In addition, the inhibition is -2.78% in test [13]; 2.59% in [14]; 3.78% in [15]; 2.84% in test [16]; 2.34% in test [17]; 0.59% in test [18]. Moreover, the inhibition in test [19] worked out at 0.17%; in test [20] it was 2.32%.

With `CNC(=O)c1cncc(/C=C/c2c(Cl)cccc2Cl)c1`, the inhibition is 1.92% in test [1]; -2.63% in test [2]; 4.11% in test [3]; 1.25% in test [4]; 7.87% in [5]; 4.08% in [6]. The inhibition in test [7] was 10.1%; in test [8], 5%; in [9], 4.6%; in [10], 5.34%; in test [11] it was 3.8%; in test [12], 2.22%. The inhibition was 0.6% in test [13]; 6.41% in [14]; 8.04% in test [15]; 2.44% in test [16]; 4.25% in test [17]; 3.64% in test [18]. The inhibition in test [19] was 5.05%; in test [20], 3.45%.

For the molecule `NC(=O)c1ccc(-c2nc(-c3ccccn3)c(-c3ccc4c(c3)OCO4)[nH]2)cc1`, the inhibition in [1] was 6.9%; in test [2] it was -0.15%; in test [3], 2.8%; in test [4] it was 1.68%; in [5], 1.67%; in [6], 1.97%. Moreover, the inhibition in test [7] was 5.34%; in test [8], 2.52%; in test [9], 1.22%; in test [10] it was 1.34%; in test [11], 1.38%; in [12], -1.12%. For the same molecule, the inhibition in test [13] came out at 0.34%; in [14], 7.26%; in test [15], 15.5%; in test [16] it was 5.42%; in test [17], 10.6%; in test [18], 1.16%. Besides, the inhibition is 2.44% in [19] and 0.17% in test [20].

Turning to `COc1ccccc1Nc1ncc(-c2ccccc2)o1`, the inhibition is 2.74% in [1]; -3.68% in test [2]; 0.57% in test [3]; -0.52% in test [4]; 0.15% in test [5]; 4.12% in test [6]. For the same molecule, the inhibition is 3.07% in test [7]; 5.93% in test [8]; 6.15% in test [9]; 4.06% in test [10]; 5.55% in test [11]; -1.49% in test [12]. The inhibition in [13] was determined as 1.35%; in test [14], 10.4%; in test [15] it was 11%; in test [16], 4.31%; in test [17], 7.08%; in test [18], 5.83%. The inhibition in [19] was determined as 4.74%; in [20] it was 4.14%.

With `CC(=O)Nc1cccc(C#Cc2cncnc2Nc2ccc(OCc3cccc(F)c3)c(Cl)c2)n1`, the inhibition in test [1] was 3.63%; in test [2] it was 1.74%; in test [3], 3.28%; in test [4] it was 0.85%; in test [5] it was 1.32%; in test [6] it was -0.98%. Moreover, the inhibition in [7] was -1.17%; in test [8], -0.75%; in test [9] it was -1.7%; in test [10] it was -0.64%; in test [11], 1.62%; in [12], -0.01%. Further, the inhibition in test [13] was 3.44%; in test [14], -0.35%; in test [15], -1.8%; in test [16], 0.21%; in [17] it was 3.12%; in test [18] it was -1.33%. Moreover, the figures for the inhibition in test [19] and in test [20] were -1.57% and -2.16%, respectively.
